This passage reports binding signal results from paper PMC12136788.

To fix the notation:
B1: chr2:39278355:39278356:-_ENSG00000115904_ENST00000402219|hu_mus|motif|central (ssRNA)
RNA: GGGAGUUCUACAGUCCGACGAUCACAGCUUCCUACUAAUGGGUGGGGACUGCCUUCAUCUGUCAUUUCUACAGUAUCUUCGGUAUGGCCCAGUAACUUUACACUAAGUUCAUGUAUAUCUACUAUACGACUGAAUAUGUUUUCCAACAGAGGAUUGAGCAUCA
B2: chr1:40083102:40083103:+_ENSMUSG00000026074_ENSMUST00000163854|mus_hu|FALSE|FALSE (ssRNA)
RNA: GGGAGUUCUACAGUCCGACGAUCCAUGAAACAAAUUCUUUCUCAAGACAUUUAUUACAAAUGUCAUGAAUAUAUUCAUAAAGUAAAAUUGGUUUAAAAAAACAGAGAACAAGAGAGCAAGUGAGAAAACGAGAAAAGCCAGGACAACAGAGGAUUGAGCAUCA
B3: chrX:45232703:45232704:-_ENSMUSG00000031099_ENSMUST00000088973|mus_hu|FALSE|FALSE (ssRNA)
RNA: GGGAGUUCUACAGUCCGACGAUCAGAUGGGACCCAUCGUUUAAAUUCAUUCAUCCAGUUGUGUAAAGUAGACUUUGGAACUAAAACCAUGUGAGGUCCAGGAAUAUUUCGGUAGUGUUUCAGGUAACCAAGCAAAGCAAUUGUCAACAGAGGAUUGAGCAUCA
B4: chr4:62795864:62795865:+_ENSMUSG00000028358_ENSMUST00000107415|mus_mus|FALSE|FALSE (ssRNA)
RNA: GGGAGUUCUACAGUCCGACGAUCGCCUCCCAGAAAUCACAUGUGAAAAGAAACCGAGUCCCCCAUAAGAUAAAAAAUUUGCUAAAGUAUUGUGAAAAAUGACGACAACAACAACAACAAAAUUGAGUGGAGAGUCAGCUAUGUCAACAGAGGAUUGAGCAUCA
B5: chr1:66485854:66485855:+_ENSMUSG00000015222_ENSMUST00000077355|mus_mus|FALSE|FALSE (ssRNA)
RNA: GGGAGUUCUACAGUCCGACGAUCCCUUUCAGAAUGUAUUGGAUAGCCUUCAGGCACAUGAAAGGUAAAAAUGCAAUUUAAAAAAUAAUAAUAAUACUCCAUGCAAAACAGAGCAGAGCGAAAAUAAUUGUCCGAUUGUAUCCACAACAGAGGAUUGAGCAUCA
B6: 24503659_24515395_812_3pUTR_ENSG00000112294_ENST00000357578|human|control|control (ssRNA)
RNA: GGGAGUUCUACAGUCCGACGAUCGCUCAGCCAGGGCCAGGGCGGAGAAGGGCGUGUCUUCGGCAGGCUUCACCACGACAGUACAGCCGGCUGCCAGGGCGGCCCCCACCUUCCGGGUGAUCAUGGCACUGGGGAAAUUCCACGCAACAGAGGAUUGAGCAUCA
B7: chr19:15271055:15271056:-_ENSG00000074181_ENST00000263388|hu_hu|motif|central (ssRNA)
RNA: GGGAGUUCUACAGUCCGACGAUCCAUAUAUAUAUUUUGUAAAAAAUAAUAAUAAUAAGUUUGUUUAAAUGAAUUUGUUUCGGUACAAAAUGUAAAAAAAAAAAGAAAAAUAAAAAUAAUAAUAAUUCAUUCAUGUCAGAGUGUCAACAGAGGAUUGAGCAUCA
B8: 1087333_1088580_755_CDS_ENSG00000067064_ENST00000381344|human|control|control (ssRNA)
RNA: GGGAGUUCUACAGUCCGACGAUCUACAUUCUUCCUCACCAACAAAAUGUAAUCAAUUUCAUGUUCACCCCAGAUACCAUCAGACUGAGCUUUGUAGUGAAUUCGUGUUAAAUAAUUAAUUUCUUCUGGAGGAACCUCUUCCAACAACAGAGGAUUGAGCAUCA
B9: chr2:192256868:192256869:+_ENSG00000128641_ENST00000304164|hu_hu|FALSE|FALSE (ssRNA)
RNA: GGGAGUUCUACAGUCCGACGAUCUGGGUUUCGGAUGAAUAUCUUUGAUCUACCAAAGGAGUAUUCUUCCACGGGAAUUUCUAAUUCAUUAAAUAGGACCUCCACACCAGACCUGGCUGGUCCUUUCCAAUGAGGCCAUGUUUGCAACAGAGGAUUGAGCAUCA
B10: chr16:28827448:28827449:-_ENSMUSG00000051065_ENSMUST00000100023|mus_hu|FALSE|FALSE (ssRNA)
RNA: GGGAGUUCUACAGUCCGACGAUCAAAUAUCAGUAGUGGUGAAAGCUCAUAAGAAAAAAGACAAAAACAAAAUAAUAAAAAUAAUAGGAUAGAAUCGUUAAGCAUCAGAAAGAGAUUUGUUUCCCCAUACCCAUGAACAAAUUUCAACAGAGGAUUGAGCAUCA
B11: chr17:27717376:27717377:-_ENSMUSG00000024213_ENSMUST00000025050|mus_mus|FALSE|FALSE (ssRNA)
RNA: GGGAGUUCUACAGUCCGACGAUCCACAGGACAGAUUUUUAGAAAGUUUCAUCGCACAUGGGUGUCUUUUAAUGAAAAAAAAAAAAAAAAUUCAGAGGAAAUAUCUGGCCAGGCCGGGACGAGACAAAUGGGAGUGCUUCGGAACAACAGAGGAUUGAGCAUCA
B12: chr14:49642940:49642941:-_ENSMUSG00000061244_ENSMUST00000162175|mus_mus|FALSE|FALSE (ssRNA)
RNA: GGGAGUUCUACAGUCCGACGAUCUAAAGCAUAAUCAAUAUGCUCAAUACAUAAAAAUUCCACAAGAAUGGUAAAAAUUCUAAAGGCAUUCCUUGGUAAAUCAGAAGGAUCAGAAAGCCUAUGACAUCUUUCAAAGGCUUGUUUCAACAGAGGAUUGAGCAUCA
B13: 113942580_113943501_80_5pUTR_ENSG00000119927_ENST00000348367|human|control|control (ssRNA)
RNA: GGGAGUUCUACAGUCCGACGAUCAUAAAACUUCAGGACUCAGCUAUCAGUUUCGGGUGCAGAAUGUCCAUACAACAGGGGAGCCGCUGCUGCCCUAGCAGCUCCAGCUUCGGCUGCUGCAGAAGCCCGCACUUCCAGUCCCGGCAACAGAGGAUUGAGCAUCA
B14: chr7:65419240:65419241:+_ENSG00000196715_ENST00000360768|hu_mus|motif|central (ssRNA)
RNA: GGGAGUUCUACAGUCCGACGAUCGCUGGCCAUCAGUCUUCCUUAGGCUGCAGCUGUCGCUUCCAGGCCUCAUUCAAAUAAACGGGUCGUUUGUAAUUGAUGAUGAGGAGGAGGAAGUUCAGCACAUAUGUGGUGACGCAGAUGCAACAGAGGAUUGAGCAUCA
B15: chr11:107358869:107358870:+_ENSMUSG00000020720_ENSMUST00000021063|mus_hu|FALSE|FALSE (ssRNA)
RNA: GGGAGUUCUACAGUCCGACGAUCCUCUGGAAGUUGAUAAUUCCUGCUAAUCUGUCUACUUUAGCAAAGAUGGUCUUGUUAACUACUAGAUUUGAGAGAAAGGCUUCGGACUCAUCAACAGAUAGAUCCAGAAGCUGUGCCAUCCAACAGAGGAUUGAGCAUCA
B16: chr3:55808730:55808731:-_ENSMUSG00000027799_ENSMUST00000029374|mus_mus|FALSE|FALSE (ssRNA)
RNA: GGGAGUUCUACAGUCCGACGAUCUGACGUCGUAUGAAUUCUGAAGUCUUUCUCUUCCAUUAUGCUUGAUGUGCACGUUAACUCUACACUCGCAGUCAUGUGAGCAAGCAACCCAAGAUCAUCACUGACACCAAGAUGUACUUGCAACAGAGGAUUGAGCAUCA
B17: 75313438_75313660_4053_CDS_ENSMUSG00000020850_ENSMUST00000102510|mouse|control|control (ssRNA)
RNA: GGGAGUUCUACAGUCCGACGAUCCUUGGACCACCUGAGGUCAGACUGGGGGAUAAGCACAUGGCCCAUCGAGAGCAUGCCAAGCCCACCCAGCUCCUUAGGGGUGUAGAAUACAACAGGCGGGAACCGGCUAGGCAUCUUGGACAACAGAGGAUUGAGCAUCA
B18: chr4:125586161:125586162:-_ENSG00000151458_ENST00000504087|hu_mus|FALSE|FALSE (ssRNA)
RNA: GGGAGUUCUACAGUCCGACGAUCCACGACGUCCUAAACAGUUGAUUUACAAAAUUUAAAUAUUUGAAUUUCAAAAAUAGCCAUUUAUUAUUAUUUUUUUAUUUGUGGGACCGUUUCUUAUCUUUGUAAUAGAGAAGUCAUUGUCAACAGAGGAUUGAGCAUCA
B19: chr19:53454881:53454882:-_ENSMUSG00000025024_ENSMUST00000025997|mus_mus|motif|central (ssRNA)
RNA: GGGAGUUCUACAGUCCGACGAUCGUUUCAUUCUACCAAAGCCAAACAAUGACAACAAUGUAUCUUCCUUACUCAGCAUCGGAGCAAUCAGUUACCUUUAGAAAAAUACAAGGAUAAAAAGGAGAGUGUAAAGUAAAGCCCUGCCAACAGAGGAUUGAGCAUCA
B20: chr10:123500321:123500322:-_ENSG00000107669_ENST00000369043|hu_hu|motif|central (ssRNA)
RNA: GGGAGUUCUACAGUCCGACGAUCACGUUAAGAAACUACACACAACAAAUAUUUGCAAAAUGAAUGAAAAAUAGGAUAAAGCGGUUUAAAAGUCAACAUAGUAAUAUUUAUCUAAAUAAUUUUAAUCAAAUGUACAACAUAUUUCAACAGAGGAUUGAGCAUCA
B21: chr6:117881578:117881579:-_ENSG00000047932_ENST00000052569|hu_mus|FALSE|FALSE (ssRNA)
RNA: GGGAGUUCUACAGUCCGACGAUCCUUUAAUGUAGAAUAUGUCAUUUUUAUUUACAGGCUAAUUAAGAAUAUGAAACUCAACUAGAUAUAAUACAAUUAUCAUAAAUCCCCUUAUAUGUAAAUUAAUAUAUUUUUUGUUUUAAACAACAGAGGAUUGAGCAUCA
B22: chr4:95690885:95690886:+_ENSMUSG00000028572_ENSMUST00000156910|mus_mus|mus_mus_mus_hu_False|78_98 (ssRNA)
RNA: GGGAGUUCUACAGUCCGACGAUCUUUAGAAAAUGUUAAUGUUAAAUCUAAAAUAUUGUAAUUUUAAUAUUUUAUUUUACCAGAAGUCACAGGCAAGCAGACACUACAAGAAUAUAUGAAAAUGAAACUCAACAAUAUAACUGUCAACAGAGGAUUGAGCAUCA
B23: 207631549_207631669_399_CDS_ENSG00000118246_ENST00000403094|human|control|control (ssRNA)
RNA: GGGAGUUCUACAGUCCGACGAUCAAAAAUGAAUGCAUCCUGAAAGAGAUAUCUAAUGAUAUCAGUUGAUUGCAUUCUGUUAUGAAAGUUAUUUAAAAUGUUCCAGUUUGAAUGAACUAUUUUUGGUUUGCAAAGUCCCAAACACAACAGAGGAUUGAGCAUCA
B24: chr19:46159329:46159330:+_ENSMUSG00000015176_ENSMUST00000165017|mus_hu|FALSE|FALSE (ssRNA)
RNA: GGGAGUUCUACAGUCCGACGAUCGGUCAAGUUGUCAAAAAAUGUCUUUCAACAGUAGAAAAGUUUGCUUUCAAAUUAAAAAACAAAGCACGUAUUGCAAACAUCGUGUAAUGAUAAAAUUACAGAAAAAAAUAUAUUCAGAAUCAACAGAGGAUUGAGCAUCA
B25: chr19:15271055:15271056:-_ENSG00000074181_ENST00000263388|hu_hu|FALSE|FALSE (ssRNA)
RNA: B7 RNA with G81U, G82A

Substitutions are numbered along the chain they refer to. Over roughly 24,000 sequences, “enrichment r” has its median near 0.99; the highest 2% begin near 3.7. This excerpt belongs to a sample that is enriched for the highest values.

For this assay, the target named is T1, UNK ZnF1-3 (human, UniProt Q9C0B0 31-174).
T1 sequence: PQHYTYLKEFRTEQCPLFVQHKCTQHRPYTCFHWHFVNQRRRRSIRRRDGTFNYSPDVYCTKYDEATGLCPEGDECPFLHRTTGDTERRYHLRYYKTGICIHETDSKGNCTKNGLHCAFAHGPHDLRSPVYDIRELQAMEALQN
The assay is described as follows: nsRBNS (natural sequence RNA bind-n-seq); RBNS binding buffer (assumed for nsRBNS): 25 mM Tris pH 7.5, 150 mM KCl, 3 mM MgCl2, 0.01% Triton X-100, 500 ug/ml BSA, 20 U/ml SUPERase-In, 4 C; UNK is unkempt and MSI1 is Musashi-1; names of the RNAs are library labels; protein concentration not given here; high values mean tight binding.
In turn, B1 displayed a binding signal of 0.721 enrichment R.
Molecule B2 gave a binding signal of 2.12 enrichment R.
To B3 belongs 1.15 enrichment R; to B4, 3.53 enrichment R; to B5, 5.46 enrichment R.
With B6, the binding signal came to 1.27 enrichment R.
For B7, the binding signal stood at 11.2 enrichment R.
For B8, the binding signal turned out to be 3.42 enrichment R.
To B9 belongs 0.529 enrichment R; to B10, 8.38 enrichment R; to B11, 4.44 enrichment R.
To B12 belongs 0.307 enrichment R; to B13, 1.22 enrichment R; to B14, 1.01 enrichment R.
B15 displayed a binding signal of 3.65 enrichment R.
To B16 belongs 0.64 enrichment R; to B17, 0.919 enrichment R.
To B18 belongs 3.35 enrichment R.
The molecule B19 came in with a binding signal of 1.52 enrichment R.
On to B20, for which the binding signal turned out to be 6.73 enrichment R.
To B21 belongs 4.33 enrichment R; to B22, 3.29 enrichment R; to B23, 0.397 enrichment R.
To B24 belongs 6.25 enrichment R.
To B25 belongs 9.9 enrichment R.
